Data: the supplement of paper PMC7695840
Counter-ions that a name gives are not always drawn.

Key:
[1] = system: Staphylococcus aureus MW2 delta-mecA (mecA-); test: normalized GFP fluorescence (growth of mecA- strain) (fraction of control range); higher = more growth of mecA- strain; conditions: compound concentration: 150 uM; cefoxitin: subinhibitory; fluorescent label: GFP
How it was run: (§1)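 Single-replicate 1536-well plates carried 150 μM compound (1.5% DMSO), onto which 5 µL/well of a 1:1 mix of pre-induced S. aureus MW2 cells was dispensed: gene-carrying cells tagged with DsRed and deletion cells tagged with GFP, in LB with a subinhibitory antibiotic dose set daily. Incubation ran 20 h at 37 °C, 90% humidity, unshaken, followed by DsRed (540/590) and GFP (485/520) reads. Per-plate scaling of each channel used single-strain control medians, and plates with high untreated ratios and rows with DsRed/GFP >10 were excluded.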

[2] = system: Staphylococcus aureus MW2 (mecA+); test: normalized DsRed fluorescence (growth of mecA+ strain) (fraction of control range); higher = more growth of mecA+ strain; conditions: compound concentration: 150 uM; cefoxitin: subinhibitory; fluorescent label: DsRed
How it was run: as §1

SMILES	normalized GFP fluorescence [1]	normalized DsRed fluorescence [2]
CCOC(=O)c1cncn1C(C)c1ccccc1 (stereo not given)	0.248	0.732
C=C/C=C\CC1=C(C)[C@@H](OC(=O)[C@@H]2[C@@H](/C=C(\C)C(=O)OC)C2(C)C)CC1=O.C=C/C=C\CC1=C(C)[C@@H](OC(=O)[C@@H]2[C@@H](C=C(C)C)C2(C)C)CC1=O	0.39	0.442
Cc1cccc([C@H](C)c2c[nH]cn2)c1C [Dexmedetomidine]	0.289	0.702
CC1(C)C(C=C(Cl)Cl)C1C(=O)OCc1cccc(Oc2ccccc2)c1 (stereo not given)	0.134	0.704
O=c1[nH]c2ccccc2n1CCCN1CCC(n2c(=O)[nH]c3cc(Cl)ccc32)CC1 [Domperidone (Motilium)]	0.0985	0.927
O=[N+]([O-])O[C@H]1CO[C@H]2[C@@H]1OC[C@H]2O[N+](=O)[O-]	0.915	0.65
Oc1ccc2c3c1O[C@H]1[C@@H](O)CC[C@@]4(O)[C@@H](C2)N(CC2CCC2)CC[C@]314	0.717	0.715
C[C@]12CC[C@H]3[C@@H](CCC4=CC(=O)CC[C@@]43C)[C@@H]1CC[C@@H]2O	0.501	0.506
C[C@@H]1[C@H](O)[C@@H](C)/C=C/C=C/CC/C=C/C=C/C=C/C=C/[C@H](O[C@H]2O[C@@H](C)[C@H](O)[C@@H](N)[C@H]2O)C[C@@H]2O[C@](O)(C[C@@H](O)[C@H](O)CC[C@@H](O)C[C@@H](O)C[C@@H](O)CC(=O)O[C@H]1C)C[C@H](O)[C@H]2C(=O)O [Nystatin (Fungicidin)]	0.00493	0.585
CC[C@@H](C(N)=O)N1CCCC1=O	0.416	1.14
NC(=O)C[S+]([O-])C(c1ccccc1)c1ccccc1 (stereo not given)	0.716	0.558
CC(C)C[C@H]1C(=O)N2CCC[C@H]2[C@]2(O)O[C@](NC(=O)[C@@H]3C=C4c5cccc6[nH]c(Br)c(c56)C[C@H]4N(C)C3)(C(C)C)C(=O)N12	0.246	1.03
CCN(C)C(=O)Oc1cccc([C@H](C)N(C)C)c1	0.23	0.742
COc1ccc2c(c1)[C@]13CCCC[C@@H]1[C@H](C2)N(C)CC3	0.241	1.04
C[N+]1(C)CCCC(OC(=O)C(O)(c2ccccc2)c2ccccc2)C1 (stereo not given)	0.765	0.852
CN1C[C@H](C(=O)N[C@]2(C)O[C@@]3(O)[C@@H]4CCCN4C(=O)[C@H](Cc4ccccc4)N3C2=O)C[C@@H]2c3cccc4[nH]cc(c34)C[C@H]21	0.246	0.753
COc1cc2c(c(OC)c1OC)-c1ccc(OC)c(=O)cc1[C@@H](NC(C)=O)CC2	0.0184	0.897
CN1[C@@H]2CC[C@H]1C[C@@H](OC(=O)[C@H](CO)c1ccccc1)C2	0.693	0.664

SMILES	normalized GFP fluorescence [1]	normalized DsRed fluorescence [2]
CNCC(O)c1ccc(O)cc1 (stereo not given) [Synephrine (Oxedrine)]	0.516	0.777
O=P1(N(CCCl)CCCl)NCCCO1 (stereo not given)	0.58	0.629
CNCC(=O)c1ccc(O)c(O)c1 [Adrenalone HCl]	0.708	0.797
C[C@]12CCC(=O)C(O)=C1CC[C@@H]1[C@@H]2CC[C@]2(C)C(=O)CC[C@@H]12 [Formestane]	0.477	0.7
CC[C@H](C)[C@H]1O[C@]2(C=C[C@@H]1C)C[C@@H]1C[C@@H](C/C=C(\C)[C@@H](O[C@H]3C[C@H](OC)[C@@H](O[C@H]4C[C@H](OC)[C@@H](O)[C@H](C)O4)[C@H](C)O3)[C@@H](C)/C=C/C=C3\CO[C@@H]4[C@H](O)C(C)=C[C@@H](C(=O)O1)[C@]34O)O2.CO[C@H]1C[C@H](O[C@H]2[C@H](C)O[C@@H](O[C@@H]3/C(C)=C/C[C@@H]4C[C@@H](C[C@]5(C=C[C@H](C)[C@@H](C(C)C)O5)O4)OC(=O)[C@@H]4C=C(C)[C@@H](O)[C@H]5OC/C(=C\C=C\[C@@H]3C)[C@]54O)C[C@@H]2OC)O[C@@H](C)[C@@H]1O	0.294	0.502
CCN(C(C)=O)c1cccc(-c2ccnc3c(C#N)cnn23)c1	0.782	0.598
C[C@H]1CNCCc2ccc(Cl)cc21 [Lorcaserin HCl]	0.467	0.636
CCCC(C)C1(CC)C(=O)NC(=S)NC1=O (stereo not given)	0.288	0.518
Cc1ccc(-c2nc3ccc(C)cn3c2CC(=O)N(C)C)cc1	0.38	0.527
NC(=O)CN1CCCC1=O	0.168	0.628
CCC(COC(=O)c1cc(OC)c(OC)c(OC)c1)(c1ccccc1)N(C)C (stereo not given) [Trimebutine]	0.293	0.646
CC(Cc1ccc(O)cc1)NCC(O)c1cc(O)cc(O)c1 (stereo not given)	0.322	0.737
CC(O)(CS(=O)(=O)c1ccc(F)cc1)C(=O)Nc1ccc(C#N)c(C(F)(F)F)c1 (stereo not given) [Bicalutamide (Casodex)]	0.0167	0.707
NCCCNCCSP(=O)(O)O	0.429	0.76
O=c1n(Cl)c(=O)n(Cl)c(=O)n1Cl	0.337	0.35
O=[N+]([O-])O[C@@H]1CO[C@H]2[C@@H]1OC[C@@H]2O	0.742	1.13
CN(C)C(=O)Oc1ccc[n+](C)c1	0.22	0.58
